# Results published in article PMC5540273 (PLoS ONE, 2017).
# Key:
# Conditions in all cases: concentration: 1 μM, replicates: in singlicate; n = 1
# [1] = tested on: ALK
# [2] = tested on: T1, AMPK-alpha1
# T1 construct: gene PRKAA1
# [3] = tested on: T2, AMPK-alpha2
# T2 construct: gene PRKAA2
# [4] = tested on: ANKK1
# [5] = tested on: T3, ARK5
# T3 construct: gene NUAK1
# [6] = tested on: T4, ASK1
# T4 construct: gene MAP3K5
# [7] = tested on: T5, ASK2
# T5 construct: gene MAP3K6
# [8] = tested on: AURKA
# [9] = tested on: AURKB
# [10] = tested on: AURKC
# [11] = tested on: AXL
# [12] = tested on: T6, BIKE
# T6 construct: gene BMP2K
# [13] = tested on: BLK
# [14] = tested on: BMPR1A
# [15] = tested on: BMPR1B
# [16] = tested on: BMPR2
# [17] = tested on: BMX
# [18] = tested on: BRAF
# [19] = tested on: T7, BRK
# T7 construct: gene PTK6
# [20] = tested on: BRSK1
# 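Also: KINOMEscan kinase panel screen.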
Compound,%Inh [1],%Inh [2],%Inh [3],%Inh [4],%Inh [5],%Inh [6],%Inh [7],%Inh [8],%Inh [9],%Inh [10],%Inh [11],%Inh [12],%Inh [13],%Inh [14],%Inh [15],%Inh [16],%Inh [17],%Inh [18],%Inh [19],%Inh [20]
CCC(=O)c1c(-c2ccccc2)c2cc(Cl)ccc2c(=O)n1Cc1cc(S(C)(=O)=O)n(CC(F)F)n1,0%,0%,8%,0%,5%,0%,0%,0%,11%,0%,0%,0%,0%,0%,6%,1%,0%,13%,0%,0%
CCCC(=O)Nc1n[nH]c2ncc(-c3cccc4ccccc34)cc12 [SB-642057],29%,37%,19%,7%,6%,9%,9%,6%,24%,16%,18%,28%,0%,12%,5%,0%,0%,0%,0%,0%
Cc1nn2c(=O)cc(N3CCOCC3)nc2n1Cc1cccc(Cl)c1Cl [GSK2342769],29%,0%,2%,0%,20%,5%,7%,0%,3%,0%,4%,2%,18%,0%,0%,4%,12%,7%,1%,0%
CCS(=O)c1ccc(-c2coc3ccc(-c4nnc(C)o4)cc23)cc1 (centres unmarked),5%,26%,1%,30%,0%,0%,0%,16%,1%,0%,0%,0%,3%,0%,6%,15%,18%,0%,0%,0%
Cc1ccccc1COc1cc(-n2cnc3cc(Cl)ccc32)sc1C(N)=O [GW813349],23%,0%,3%,26%,0%,18%,0%,26%,2%,31%,2%,20%,18%,0%,12%,26%,1%,6%,0%,0%
Cc1ccc(-c2ccc3c(ccc4sc5c(c43)NC[C@@H](C)N=C5N(C)C)n2)cn1,4%,0%,0%,0%,0%,0%,0%,0%,0%,0%,0%,0%,0%,0%,0%,0%,0%,0%,0%,0%
Nc1ncnc2c1ncn2-c1ccc(Cl)cc1 [AH2635],0%,0%,0%,0%,0%,0%,0%,0%,0%,17%,0%,28%,24%,0%,0%,2%,20%,0%,0%,0%
Cc1cccc(-c2cc(-c3c[nH]nc3-c3ccccn3)ccn2)c1 [GW679395],30%,0%,0%,0%,0%,5%,0%,8%,15%,0%,0%,0%,32%,0%,2%,1%,0%,8%,4%,0%
COc1cc(Nc2nccc(N3CCC(NC(=O)C(C)c4ccc(Cl)cc4)C3)n2)cc(OC)c1OC (centres unmarked) [GSK1379757],22%,17%,0%,17%,34%,0%,0%,52%,60%,72%,13%,40%,28%,0%,0%,4%,1%,0%,11%,0%
Cc1nnc(-c2ccc(C)c(-c3ccc(C(=O)O)cc3)c2)o1 [GW608005],1%,0%,0%,0%,11%,0%,0%,0%,0%,6%,0%,0%,31%,0%,0%,0%,0%,0%,0%,2%
CCn1c(-c2nonc2N)nc2ccccc21 [SB-693162/GW549034],0%,7%,0%,51%,3%,16%,2%,27%,37%,0%,25%,6%,21%,0%,34%,40%,0%,15%,0%,46%
CCn1c(-c2ccoc2)nc2cnccc21 [SB-733887],31%,10%,9%,0%,0%,23%,5%,16%,45%,10%,5%,6%,0%,0%,10%,20%,0%,1%,0%,0%
COc1cc(Nc2ccnc3ccc(C(F)(F)F)cc23)cc(OC)c1OC [GW577382],22%,0%,25%,12%,10%,6%,19%,49%,0%,7%,12%,0%,34%,0%,22%,22%,16%,8%,8%,0%
OCCCNc1nccc(-c2c(-c3cccc(C(F)(F)F)c3)nn3cc(C(F)(F)F)ccc23)n1 [GW630813],0%,0%,0%,5%,0%,0%,0%,17%,0%,7%,0%,0%,33%,0%,0%,0%,13%,0%,0%,0%
CCC(=O)c1c(-c2ccccc2)c2cc(Cl)ccc2c(=O)n1Cc1ccc(C(=O)O)cc1,0%,0%,0%,0%,6%,0%,0%,0%,19%,0%,0%,0%,0%,0%,0%,4%,0%,48%,0%,0%
COC(=O)c1c(-c2ccccc2)c2cc(Br)ccc2c(=O)n1Cc1ccc(S(C)(=O)=O)cc1,52%,15%,9%,0%,11%,2%,0%,35%,20%,0%,7%,0%,9%,0%,19%,3%,17%,57%,0%,29%
O=C(NCc1cccs1)c1cc(C(=O)c2c(Cl)cccc2Cl)c[nH]1 [GW823670],0%,8%,0%,0%,0%,19%,0%,0%,9%,1%,0%,19%,28%,7%,0%,15%,0%,0%,0%,0%
COc1ccc(-n2cnc3c(N)ncnc32)cc1 [SKF-97236],0%,16%,20%,17%,0%,0%,0%,0%,16%,63%,22%,55%,16%,34%,0%,0%,0%,5%,0%,2%
Nc1n[nH]c2ncc(-c3ccccc3)cc12 [SB-517081],38%,0%,0%,28%,2%,0%,0%,21%,64%,27%,0%,17%,13%,2%,0%,34%,0%,0%,24%,0%
Nc1ncnc2c1ncn2-c1cccc(F)c1 [SKF-97560],43%,0%,0%,17%,2%,18%,35%,0%,6%,0%,13%,0%,0%,0%,29%,26%,24%,24%,0%,0%
COC(=O)c1c(-c2ccccc2)c2cc(Br)ccc2c(=O)n1Cc1ccc(NC(=O)CCC(=O)O)cc1,52%,21%,22%,0%,0%,2%,0%,0%,9%,0%,0%,0%,4%,0%,6%,7%,2%,42%,0%,0%
Cc1nnc(-c2ccc3ncn(-c4ccc(S(C)=O)cc4)c3c2)o1 (centres unmarked),6%,0%,2%,0%,21%,0%,0%,21%,10%,5%,4%,0%,0%,19%,0%,0%,12%,0%,19%,0%

Compound,%Inh [1],%Inh [2],%Inh [3],%Inh [4],%Inh [5],%Inh [6],%Inh [7],%Inh [8],%Inh [9],%Inh [10],%Inh [11],%Inh [12],%Inh [13],%Inh [14],%Inh [15],%Inh [16],%Inh [17],%Inh [18],%Inh [19],%Inh [20]
O=C(Nc1n[nH]c2nc(-c3ccccc3)c(Cl)cc12)C1CC1 [SB-734909],15%,0%,10%,19%,1%,0%,21%,28%,33%,25%,0%,21%,0%,9%,27%,0%,1%,62%,0%,70%
CCc1nc(-c2cccc(C)c2)c(-c2ccncc2)s1,0%,0%,0%,0%,17%,0%,0%,0%,13%,0%,0%,3%,0%,0%,0%,0%,0%,50%,7%,0%
COC(=O)c1c(-c2ccccc2)c2cc(C)ccc2c(=O)n1Cc1ccccc1,0%,0%,0%,0%,4%,0%,0%,0%,9%,0%,0%,0%,0%,0%,0%,0%,19%,79%,0%,0%
Nc1ncnc2c1ncn2-c1cccc2ccccc12 [SKF-97184],0%,0%,21%,0%,0%,0%,0%,0%,28%,0%,0%,0%,6%,0%,0%,35%,0%,0%,0%,0%
O=C(Nc1n[nH]c2nc(-c3ccccc3)c(Br)cc12)C1CC1 [SB-708998],1%,12%,18%,14%,0%,0%,0%,7%,4%,36%,0%,28%,8%,16%,0%,0%,7%,31%,0%,60%
Cl.c1ccc(Cn2cnc3cc(Nc4ncnc5ccccc45)ccc32)cc1 [GW272142],21%,0%,0%,0%,0%,4%,2%,0%,19%,14%,0%,34%,0%,0%,0%,0%,6%,0%,11%,4%
O=c1cc(N2CCOCC2)nc2n(Cc3ccc(F)c(Cl)c3)ccn12 [GSK2297099],20%,0%,19%,13%,14%,2%,0%,0%,0%,0%,0%,0%,13%,0%,0%,0%,5%,8%,0%,0%
COc1cc(OC)cc(-c2cc3cnc(N)nc3nc2NC(=O)NC(C)(C)C)c1,0%,0%,15%,0%,0%,0%,0%,0%,0%,0%,0%,0%,8%,54%,0%,0%,0%,10%,0%,0%
CCCNC(=O)Nc1ccc(Oc2ncnc3ccn(C)c23)cc1,0%,0%,12%,0%,0%,0%,1%,7%,60%,0%,0%,0%,14%,10%,0%,16%,0%,0%,0%,0%
COc1ccc(-c2cc3c(C)nc(N)nc3n([C@H]3CC[C@H](O)CC3)c2=O)cn1,0%,0%,0%,0%,4%,6%,0%,0%,0%,0%,0%,0%,0%,40%,0%,0%,0%,0%,0%,0%
COc1cccc(-n2cnc3c(N)ncnc32)c1 [SKF-97416],56%,2%,15%,14%,0%,4%,35%,0%,31%,5%,0%,0%,0%,17%,24%,57%,0%,18%,0%,16%
O=C(NCCNc1ccnc(Nc2ccc(F)cc2)n1)Nc1ccc2c(c1)OCO2 [GSK1379882],24%,0%,2%,18%,11%,14%,0%,28%,0%,36%,0%,17%,7%,0%,10%,0%,7%,0%,0%,11%
O=C(Nc1ccc2c(c1)OCO2)NC1CCN(c2ccnc(NCc3ccc(F)cc3)n2)CC1 [GSK1379859],9%,0%,0%,0%,6%,0%,0%,11%,0%,24%,2%,7%,43%,0%,0%,0%,3%,0%,4%,0%
Fc1cccc(CSc2nnc(-c3ccc4c(c3)CCO4)o2)c1,79%,13%,17%,35%,11%,11%,22%,9%,20%,0%,0%,0%,0%,1%,5%,0%,0%,7%,2%,0%
Cc1c(Cn2c(C)nn3c(=O)cc(N4CCO[C@H](C)C4)nc23)cccc1C(F)(F)F [GSK2373690],22%,0%,27%,0%,2%,11%,15%,0%,27%,30%,0%,31%,10%,15%,0%,0%,21%,0%,32%,7%
CN(C)c1cc(-c2ccc3c(N)n[nH]c3c2)nc(N)n1 [GSK2219329],0%,0%,11%,10%,0%,0%,0%,0%,10%,9%,0%,32%,2%,0%,0%,0%,13%,0%,0%,0%
CCC(=O)c1c(-c2ccccc2)c2cc(Cl)ccc2c(=O)n1Cc1cc(C(=O)NC2CC2)n(C)n1,32%,22%,5%,0%,0%,0%,0%,22%,26%,0%,0%,0%,0%,0%,0%,9%,4%,62%,0%,0%
O=C(Nc1n[nH]c2cc(-c3ccccc3F)ccc12)C1CC1 [SB-733371],0%,0%,0%,10%,0%,0%,0%,16%,51%,46%,16%,41%,0%,21%,24%,0%,0%,0%,0%,22%
COc1ccc(-c2coc3ccc(-c4nnc(SCc5cccc(C#N)c5)o4)cc23)cc1,0%,7%,0%,19%,16%,9%,6%,22%,12%,0%,21%,0%,0%,14%,17%,18%,28%,0%,10%,0%
CCc1ccc(-c2ccc3c(c2)-c2nn(C)cc2S(=O)(=O)N3C)cc1,10%,0%,9%,0%,13%,0%,0%,0%,6%,0%,8%,0%,0%,0%,0%,0%,0%,32%,0%,0%
Nc1nc(N)c2nc(-c3ccccc3)[nH]c2n1 [SKF-12778],0%,17%,14%,63%,73%,7%,15%,3%,13%,1%,19%,3%,0%,0%,0%,7%,0%,1%,16%,0%
